About 83,000 compounds went through this panel and 20% of them were active in at least one assay; those are over-represented in the sample as a whole.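 Plates (96-well) were seeded with cells, treated with compound at one concentration, and incubated for 48 hours before percent growth was determined.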 Values without a mark were called inactive. The source made the active and inactive calls. Rule for the calls: active = growth percent below 10; inactive = the rest.
What follows are compounds tested on HCT-15 colon (assay: NCI-60 one-dose screen, 48 h (100 = growth as untreated, 0 = no growth, -100 = all killed)). Conditions: 10 µM unless noted.

SMILES	growth
CC(=O)N/C(=C1/OC(C(O)C(O)C(O)CO)CN1C)[P+](c1ccccc1)(c1ccccc1)c1ccccc1 (centres undefined)	98.5%
COc1ccc(/C=C/C(=O)c2ccc(Nc3nc(Nc4ccc(F)cc4)nc(Nc4ccc(Cl)cc4)n3)cc2)cc1	100%
COc1ccc(C2=NN(C(=O)c3cc(OC)c(OC)c(OC)c3)C(c3ccc(N(C)C)cc3)C2)cc1 (centres undefined)	10.6%
O=C1NC(=C(Cl)Cl)/C(=N/S(=O)(=O)NCCc2c[nH]c3ccccc23)N1	98.6%
COc1ccc(C/C(C)=C(\c2ccc(O)cc2)c2ccc(OCCN3CCCC3)cc2)cc1	102%
CCOC(=O)NN1CC(O)=C(c2nc(-c3ccc(Br)cc3)cs2)C1=N	115%
COC(=O)/C(CCC=C(C)C)=C1\[C@@H](OC(C)=O)C[C@@]2(C)[C@H]1CC(=O)[C@H]1[C@@]3(C)CCC(N4CCCC4)[C@@H](C)[C@@H]3CC[C@@]12C (some centres undefined)	73.4%
Nc1c(C(=O)Nc2ccccn2)sc2nc3c(cc12)C(O)CCC3 (centres undefined)	23.1%
COc1ccc2nc3cc(Cl)ccc3c(NCCN)c2c1	-37.7% (active)
Cc1cc2nc3c4ccccc4n(CCN(C)C)c3nc2cc1C	-3.11% (active)
Cc1ccc(C)n1/C=C/n1c(C)ccc1C	106%
Cc1c2ccccc2nc2c1ccc1cccnc12	81.4%
CN1CCN(Cc2ccc(NC(=O)c3cncc(C#Cc4cncc5ncccc45)c3)cc2C(F)(F)F)CC1	19.7%
CCNC(=O)Oc1ccc(/C(=C(/C)Cc2ccc(OC)cc2)c2ccc(OCCN3CCCCCC3)cc2)cc1	18.7%

Reference: PubChem BioAssay (NCI)
